This is part of a sample that, as a whole, favours compounds with a hit. Of some 83,000 tested, about 20% had one in any assay.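 Values shown are percent growth following 48 h exposure of cells in 96-well plates to a single concentration of compound; below 10 was considered active.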 A number with no mark means an inactive call. Activity calls are given as the source filed them.
How the values were obtained:
Assay in all cases: NCI-60 one-dose screen, 48 h (100 = growth as untreated, 0 = no growth, -100 = all killed)
Details in all cases: 10 µM unless noted
[1] = test system: HCT-15 colon
[2] = test system: HT29 colon
[3] = test system: SNB-75 CNS
[4] = test system: SNB-19 CNS
[5] = test system: U251 CNS
[6] = test system: PC-3 prostate
[7] = test system: SK-MEL-5 melanoma
[8] = test system: UACC-62 melanoma
[9] = test system: LOX IMVI melanoma
[10] = test system: SK-MEL-28 melanoma
[11] = test system: SK-MEL-2 melanoma
[12] = test system: EKVX NSCLC
[13] = test system: SN12C renal
[14] = test system: UO-31 renal
[15] = test system: TK-10 renal
[16] = test system: ACHN renal
[17] = test system: CAKI-1 renal
[18] = test system: A498 renal
[19] = test system: CCRF-CEM leukemia
[20] = test system: MOLT-4 leukemia

Row | Structure (SMILES) | growth [1] | growth [2] | growth [3] | growth [4] | growth [5] | growth [6] | growth [7] | growth [8] | growth [9] | growth [10] | growth [11] | growth [12] | growth [13] | growth [14] | growth [15] | growth [16] | growth [17] | growth [18] | growth [19] | growth [20]
1 | CCCCCc1ccc(S(=O)(=O)Nc2cccc(-c3csc(NC(=O)CNCCN(C)C)n3)c2)cc1 | 26.5% | 53.9% | 87.5% | 90.4% | 69.4% | 64.7% | 73.2% | 102% | 33.2% | 90.6% | 108% | 81.4% | 91.2% | 74.8% | 112% | 96.4% | 86.8% | 76.9% | 63.5% | 61.8%
2 | COc1cc(Nc2c(C#N)cnn3cc(-c4cnn(CC(C)(C)O)c4)cc23)ccc1Cl | 29.9% | 54.3% | 55.5% | 88.1% | 67.2% | 62.4% | 65.3% | 46% | 31% | 86% | 61.1% | 43.4% | 23.5% | 11.6% | 23.3% | 18% | 9.46% (active) | -24.4% (active) | 32.6% | 36.7%
3 | Nc1ccccc1NC(=O)c1ccc(NC(=O)C/C=C/c2cccnc2)cc1 | 30.2% | 18.1% | 44.6% | 39.4% | 21.5% | 36.9% | 12.3% | 15% | 20.3% | 0.0488% (active) | 15.5% | 61.3% | 29.1% | 17.6% | 28.9% | 47.1% | 45.1% | -16.4% (active) | 22.5% | 31.1%
4 | CCc1ccc(SC2c3ccc(N(CC)CC)cc3Oc3nc(N)c(C#N)c(N)c32)cc1 (stereo not given) | -88% (active) | -54.6% (active) | 12.7% | -95.1% (active) | -71.3% (active) | -74% (active) | -97% (active) | -32.7% (active) | -86.6% (active) | -18.7% (active) | -48.2% (active) | -54.8% (active) | -32.9% (active) | -98.8% (active) | -18% (active) | -53.7% (active) | -46.7% (active) | -8.49% (active) | -23.7% (active) | -8.26% (active)
5 | COc1ccc(-c2cc(-c3ccc(Cl)cc3)c(C#N)c(=O)n2Cc2ccc(C(=O)O)cc2)cc1 | 79% | 117% | 3.46% (active) | 90.1% | 84.3% | 68.9% | 87.2% | 18.4% | 75.7% | 60.7% | 61.9% | 98.2% | 103% | 68.1% | 116% | 102% | 70.3% | 83% | 30.7% | 53.1%
6 | CC1=CC(=O)C2=C(C)CC(OC(=O)CCc3ccccc3)[C@@H]3[C@H](OC(=O)[C@@H]3C)[C@@H]12 (stereo not given in full) | 81.7% | 78.1% | 95.8% | 93.6% | 102% | 76.7% | 82% | 72.7% | 95.9% | 100% | 103% | 102% | 95.3% | 79.1% | 102% | 101% | 86.1% | 82.4% | 88.7% | 83.6%
7 | COc1cc2nc(Cl)nc(Nc3cccc(C4=Nc5c(N)nc(N)nc5NC(c5ccc(Cl)cc5)C4)c3)c2cc1OC (stereo not given) | -7.82% (active) | 3.99% (active) | 89.9% | 12.8% | -52.4% (active) | 62.8% | 70.6% | 92% | -52.3% (active) | 73.9% | 76.9% | 95.3% | 73.7% | 89.9% | 115% | 102% | 86.8% | 99.4% | 3.94% (active) | 10%
8 | COc1c(N2CC3CCCNC3C2)c(F)cc2c(=O)c(C(=O)N/N=C/c3c[nH]c4ccccc34)cn(C3CC3)c12 (stereo not given) | 57.4% | 50.5% | 99.5% | 103% | 99.2% | 76.9% | 95.3% | 103% | 90.2% | 104% | 110% | 105% | 95.7% | 77.2% | 137% | 99.8% | 98.7% | 118% | 71.2% | 74.1%
9 | CCO/C=N/C1=C(C#N)C(c2ccc(Cl)cc2)c2sc3c(CC)cccc3c2O1 (stereo not given) | 23.3% | 10.7% | -5.34% (active) | 24.1% | 20% | 16.5% | 20.5% | 15.8% | 29.9% | 61.2% | 38.8% | 47.8% | 36.3% | 39.5% | 60.6% | 40.9% | 40.6% | 2.43% (active) | 16.1% | 23.6%
10 | COc1ccc(NC(=O)CSc2nnc(-c3ccc4nc(-c5ccccc5)[nH]c4c3)o2)cc1 | 92.2% | 108% | 101% | 102% | 102% | 105% | 85.9% | 95% | 101% | 99.7% | 105% | 94% | 96% | 85.7% | 121% | 102% | 101% | 98% | 91.6% | 83.5%
11 | NC(N)=Nc1ccc(Oc2ccc(Nc3ccc(Cl)c(C(F)(F)F)c3)cc2)cc1 | 37% | 13.7% | 95.2% | 3% (active) | 3.48% (active) | 32.5% | 8.32% (active) | 38.2% | -96% (active) | 56.6% | 91.6% | 52.4% | 31.7% | 69.8% | 95.6% | 73.4% | 69.4% | 68.3% | 20.3% | 18.5%
12 | NC(N)=Nc1ccc(Nc2cccc(Oc3ccc(Cl)c(C(F)(F)F)c3)c2)cn1 | 42% | 18.9% | 52.7% | 24.3% | -68.8% (active) | -55.8% (active) | 28.3% | 45.6% | -97.2% (active) | 60.7% | 74.9% | 30.5% | -71.8% (active) | 56.4% | 81.7% | 55.7% | 42.9% | 62.8% | -9.86% (active) | 0.616% (active)
13 | CCO/C=N/C1=C(C#N)C(c2ccc(F)cc2)c2sc3c(CC)cccc3c2O1 (stereo not given) | 12.6% | 10.1% | 3.71% (active) | 21.4% | 21.4% | 13.6% | 26.6% | 16.1% | 14.7% | 61% | 42.7% | 49% | 22.9% | 32.2% | 63.9% | 28.4% | 36.4% | -3.45% (active) | 13.1% | 19.8%
14 | CC(C)C[C@@H]1N[C@@]2(C(=O)Nc3ccccc32)[C@@H](c2ccc(F)cc2)[C@@H]1C(=O)c1ccc(O)cc1 | 93% | 105% | 96.8% | 95.1% | 97.1% | 63.6% | 93.5% | 69% | 92.4% | 103% | 102% | 79.9% | 96.5% | 58.3% | 120% | 80.1% | 67.3% | 94.5% | 85% | 77.5%

— PubChem BioAssay (NCI)
